Assay results as given in the supplement of paper PMC6555819.

Key:
Assay in all cases: PBM binding z-score (relative to random genomic background probes); higher = stronger binding; sequences stand for … in GC…GCGATTGACAGCGTAGAATGAAGG
[1] = tested on: FXR:RXRa (NR concentration 270 nM, RXRa partner concentration 90 nM)
Outline: (§1)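 Regression normalization was applied to scanned fluorescence from custom Agilent 4×180K protein-binding microarrays. Before scanning, arrays were incubated 1 h with ligand-free nuclear receptor dimers, and binding was detected with antibodies against each partner (one per run). Binding z-scores use the random background probes as reference.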

[2] = tested on: LXRa:RXRa (NR concentration 270 nM, RXRa partner concentration 90 nM)
Outline: as §1

[3] = tested on: LXRa homodimer (NR concentration 270 nM)
Outline: as §1

[4] = tested on: LXRb:RXRa (NR concentration 270 nM, RXRa partner concentration 90 nM)
Outline: as §1

[5] = tested on: LXRb homodimer (NR concentration 270 nM)
Outline: as §1

[6] = tested on: PPARa:RXRa (NR concentration 270 nM, RXRa partner concentration 90 nM)
Outline: as §1

[7] = tested on: PPARg:RXRa (NR concentration 180 nM, RXRa partner concentration 90 nM)
Outline: as §1

[8] = tested on: PPARg:RXRa 270nM:90nM, anti-RXR (NR concentration 270 nM, RXRa partner concentration 90 nM)
Outline: as §1

[9] = tested on: PPARg:RXRa 30nM:10nM, anti-RXR (NR concentration 30 nM, RXRa partner concentration 10 nM)
Outline: as §1

[10] = tested on: PPARg:RXRa 90nM:30nM, anti-RXR (NR concentration 90 nM, RXRa partner concentration 30 nM)
Outline: as §1

[11] = tested on: PPARg:RXRa DBDmut IVT, anti-RXR (DBD mutation: RXRa K156A/R161A, NR concentration 270 nM, RXRa partner concentration 90 nM)
Outline: as §1

[12] = tested on: PPARg:RXRa IVT, anti-PPARg (NR concentration 270 nM, RXRa partner concentration 90 nM)
Outline: as §1

[13] = tested on: PPARg DBDmut:RXRa IVT, anti-PPARg (DBD mutation: PPARg1 K132A/R137A, NR concentration 270 nM, RXRa partner concentration 90 nM)
Outline: as §1

[14] = tested on: PPARg DBDmut IVT, anti-PPARg (DBD mutation: PPARg1 K132A/R137A, NR concentration 270 nM)
Outline: as §1

[15] = tested on: PPARg homodimer (NR concentration 180 nM)
Outline: as §1

[16] = tested on: PXR:RXRa (NR concentration 270 nM, RXRa partner concentration 90 nM)
Outline: as §1

[17] = tested on: PXR homodimer (NR concentration 270 nM)
Outline: as §1

[18] = tested on: RARa:RXR (NR concentration 270 nM, RXRa partner concentration 90 nM)
Outline: as §1

[19] = tested on: RARa homodimer (NR concentration 270 nM)
Outline: as §1

[20] = tested on: RARb:RXRa (NR concentration 270 nM, RXRa partner concentration 90 nM)
Outline: as §1

Sequence | PBM binding z-score [1] | PBM binding z-score [2] | PBM binding z-score [3] | PBM binding z-score [4] | PBM binding z-score [5] | PBM binding z-score [6] | PBM binding z-score [7] | PBM binding z-score [8] | PBM binding z-score [9] | PBM binding z-score [10] | PBM binding z-score [11] | PBM binding z-score [12] | PBM binding z-score [13] | PBM binding z-score [14] | PBM binding z-score [15] | PBM binding z-score [16] | PBM binding z-score [17] | PBM binding z-score [18] | PBM binding z-score [19] | PBM binding z-score [20]
ACTATTAGTTGAGACGGGGGCAACCGATAGGTTG | 1.28 | 1.35 | 0.528 | 3.71 | 7.57 | 2.52 | 1.16 | 2.35 | 1.24 | 1.87 | 1.48 | 3.27 | 5.1 | 7.99 | 1.63 | 2.63 | 0.549 | 2.25 | 0.997 | 1.94
CCGACTGGGGCAAGGTTAACATAACGCACAGCCA | 0.315 | 0.681 | -0.0664 | 0.737 | -0.786 | 2.59 | 4.38 | 4.92 | 2.68 | 4.38 | 3.28 | 3.69 | 0.246 | -0.475 | 0.856 | 0.52 | -0.244 | 0.896 | 0.086 | 1.74
CCTAGTTGGTCAGGGTCACACACGCTATAGGTAC | 3.57 | 3.05 | 0.771 | 3.33 | 0.27 | 4.17 | 3.28 | 3.51 | 1.5 | 2.6 | 1.32 | 2.77 | 0.391 | 0.0582 | 2.15 | 3.91 | 1.38 | 4.76 | 1.57 | 3.43
ACTTACGGGTCAACGAGCTTATAGCACGCGTATA | 6.23 | 3.9 | 0.0459 | 3.55 | 0.744 | 5.49 | 4.76 | 5.05 | 1.71 | 3.6 | 3.07 | 3.31 | 0.724 | 0.908 | 1.42 | 3.19 | -0.152 | 4.16 | 0.825 | 4
TAGCCTAGGTCATGCGAGCCAGTATAGTGTCGGC | 4.25 | 2.95 | 0.265 | 1.8 | 0.134 | 3.6 | 2.35 | 2.43 | 0.259 | 1.24 | 1.99 | 2.77 | 0.571 | 0.0763 | 1.17 | 1.38 | -0.628 | 2.33 | -0.182 | 3.72
CCTAGTTGGTCAGGAGGTCACACCCCGGATATGA | 3.53 | 3.05 | 2.07 | 3.15 | 0.855 | 3.98 | 2.86 | 3.57 | 1.05 | 3.09 | 1.1 | 3.66 | 0.426 | 0.108 | 3.14 | 4.1 | 1.16 | 4.24 | 2.03 | 3.71
TCTATTAGTTGATTAGGGCAACCTAAACAGCGGA | 0.561 | 0.704 | 0.325 | 0.595 | 0.8 | 0.918 | 0.209 | 1.95 | 3.39 | 2.86 | 1.94 | 1.73 | 1.37 | 1.62 | 1.03 | 0.712 | -0.0681 | 1.11 | 1.09 | 1.14
CCTAGCAGGCCAGGGTCAGTCAAGCATTTCGCTT | 0.838 | 0.841 | -0.832 | 1.08 | -1.29 | 1.85 | -0.277 | 0.376 | -0.624 | -0.0858 | -0.0042 | 0.156 | -1.41 | -1.98 | 0.086 | 1.04 | -0.793 | 1.69 | -0.695 | 2.09
TCTCGGAGGACACGAAGCTCAGAGCTTTCCAGAG | 0.39 | -0.167 | -0.771 | -0.53 | -1.25 | -0.0868 | -0.122 | 0.617 | 1.74 | 1.27 | 1.41 | -0.21 | -1.23 | -1.14 | -0.926 | -0.254 | -0.712 | -0.204 | -0.988 | 1.24
GGAACGAGGGCAAAGTAGATAGCATCTGTCGACG | 0.832 | 0.557 | -0.498 | 0.289 | -0.467 | 1.98 | 2.48 | 2.96 | 0.802 | 2.23 | 4.05 | 3.19 | -0.596 | -0.605 | 0.234 | 0.482 | 0.16 | 0.38 | -0.526 | 2.15
CCGACTGGGCCAAAGGTCATTGATTCCAATGCTC | 4.37 | 4.94 | 3.7 | 4.49 | 0.0732 | 6.09 | 11 | 10 | 8.79 | 12.1 | 3.83 | 5.72 | -0.642 | 0.24 | 4.69 | 5.36 | 1.79 | 5.72 | 0.97 | 4.52
TCTCGGAGGACACGAAAGGTCCGAGCTCGACATC | 0.78 | 0.222 | -0.359 | -0.21 | -0.97 | 0.254 | 0.0516 | 0.627 | 1.98 | 1.28 | 1.48 | -0.219 | -0.586 | -0.37 | -0.226 | 0.0287 | -0.785 | 0.412 | -1.1 | 1.47
CCTTACGGGTCACGAGGTTATACCACGACGAGCG | 6.99 | 4.85 | 0.42 | 4.37 | -0.0941 | 6.07 | 6.94 | 6.43 | 3.65 | 5.65 | 4.05 | 5.31 | 1.4 | 2.59 | 3.29 | 4.71 | 0.172 | 6.09 | 0.951 | 4.45
TGAATGAGATTATAAGATCAGGGAACGTTGCAAA | -0.81 | -0.599 | -0.661 | -0.508 | -0.369 | -0.202 | 0.324 | 0.0746 | 0.527 | 0.406 | -1.28 | -0.236 | 0.555 | 0.576 | -1.31 | -0.518 | -0.193 | -0.548 | 0.0948 | -1.13
TGAATGAGGTTAAAGATCAGTGAACGTGGCGTCG | 3.15 | 2.41 | -0.442 | 1.55 | -0.0397 | 4.69 | 5.57 | 6.1 | 4.77 | 6.78 | 2.37 | 3.44 | 0.722 | 0.242 | 1.24 | 2.01 | 0.152 | 3.08 | -0.0565 | 2.09
GCTGCTAGGTCAGGTTGTTCAGCTAACGGGTACG | 1.07 | 0.82 | -0.00729 | 0.433 | -0.427 | 1.29 | 0.414 | 1.18 | -0.403 | 0.471 | 3.24 | 2.3 | 0.0355 | -0.699 | 0.293 | 0.34 | -0.306 | 0.883 | -0.985 | 3.15
CGTCAAAGTTCAACTAAGGTAACGTTAAGCACGC | 7.22 | 6.43 | 4.8 | 4.26 | 2.3 | 5.14 | 5.07 | 5.53 | 2.21 | 4.37 | 0.539 | 2.1 | 1.06 | 1.28 | 3.26 | 5.84 | 4.4 | 4.54 | 2.15 | 5.22
CGAACTAGGTCAAGGACGGTGAATCTCCGCACGC | 3.32 | 2.02 | 0.122 | 1.29 | -0.582 | 4.44 | 6.87 | 6.24 | 3.95 | 5.89 | 7.98 | 7.86 | 0.422 | -0.145 | 0.732 | 1.03 | -0.242 | 1.5 | -0.265 | 3.76
